From PubChem
IP6K1 inh – Primary qHTS assay for small molecule inhibitors of Inositol hexaphosphate kinase 1 (IP6K1). IP6K1 kinase, ADP-Glo luminescence, 2 h; hits give low values. AID 1645851, 2021. actives 0.81% (n = 140,000). activity change, % (series mostly up to about 58 µM). Inositol hexakisphosphate kinase 1 (Homo sapiens), Q92551; in the data active = activity change below about -25%; also: % is scaled to controls: 0 for no effect and ±100 for the full control effect
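ADP-Glo luminescence measures ADP made by human IP6K1 during a 2 h RT reaction with ATP/IP6 (mix at 1.3 mM/130 uM); top library doses 57.5 and 19.1 uM final.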
KDM5B inhibitor – Primary screen for KDM5B Histone Demethylases FDH-coupled qHTS; Lysine-specific demethylase 5B (Homo sapiens), Q9UGL1; KDM5B demethylase, FDH-coupled NADH fluorescence (FDH is formaldehyde dehydrogenase); Potency, µM (doses to about 57.7 µM), hits mostly inhibitors; actives 2.6% (n = 220,000); also: potency is read from the fitted curve at half-maximal effect; 0% is about no effect; nearly all actives have a fitted effect of over 70% in size
Target sequence (Q9UGL1 whole entry, looked up): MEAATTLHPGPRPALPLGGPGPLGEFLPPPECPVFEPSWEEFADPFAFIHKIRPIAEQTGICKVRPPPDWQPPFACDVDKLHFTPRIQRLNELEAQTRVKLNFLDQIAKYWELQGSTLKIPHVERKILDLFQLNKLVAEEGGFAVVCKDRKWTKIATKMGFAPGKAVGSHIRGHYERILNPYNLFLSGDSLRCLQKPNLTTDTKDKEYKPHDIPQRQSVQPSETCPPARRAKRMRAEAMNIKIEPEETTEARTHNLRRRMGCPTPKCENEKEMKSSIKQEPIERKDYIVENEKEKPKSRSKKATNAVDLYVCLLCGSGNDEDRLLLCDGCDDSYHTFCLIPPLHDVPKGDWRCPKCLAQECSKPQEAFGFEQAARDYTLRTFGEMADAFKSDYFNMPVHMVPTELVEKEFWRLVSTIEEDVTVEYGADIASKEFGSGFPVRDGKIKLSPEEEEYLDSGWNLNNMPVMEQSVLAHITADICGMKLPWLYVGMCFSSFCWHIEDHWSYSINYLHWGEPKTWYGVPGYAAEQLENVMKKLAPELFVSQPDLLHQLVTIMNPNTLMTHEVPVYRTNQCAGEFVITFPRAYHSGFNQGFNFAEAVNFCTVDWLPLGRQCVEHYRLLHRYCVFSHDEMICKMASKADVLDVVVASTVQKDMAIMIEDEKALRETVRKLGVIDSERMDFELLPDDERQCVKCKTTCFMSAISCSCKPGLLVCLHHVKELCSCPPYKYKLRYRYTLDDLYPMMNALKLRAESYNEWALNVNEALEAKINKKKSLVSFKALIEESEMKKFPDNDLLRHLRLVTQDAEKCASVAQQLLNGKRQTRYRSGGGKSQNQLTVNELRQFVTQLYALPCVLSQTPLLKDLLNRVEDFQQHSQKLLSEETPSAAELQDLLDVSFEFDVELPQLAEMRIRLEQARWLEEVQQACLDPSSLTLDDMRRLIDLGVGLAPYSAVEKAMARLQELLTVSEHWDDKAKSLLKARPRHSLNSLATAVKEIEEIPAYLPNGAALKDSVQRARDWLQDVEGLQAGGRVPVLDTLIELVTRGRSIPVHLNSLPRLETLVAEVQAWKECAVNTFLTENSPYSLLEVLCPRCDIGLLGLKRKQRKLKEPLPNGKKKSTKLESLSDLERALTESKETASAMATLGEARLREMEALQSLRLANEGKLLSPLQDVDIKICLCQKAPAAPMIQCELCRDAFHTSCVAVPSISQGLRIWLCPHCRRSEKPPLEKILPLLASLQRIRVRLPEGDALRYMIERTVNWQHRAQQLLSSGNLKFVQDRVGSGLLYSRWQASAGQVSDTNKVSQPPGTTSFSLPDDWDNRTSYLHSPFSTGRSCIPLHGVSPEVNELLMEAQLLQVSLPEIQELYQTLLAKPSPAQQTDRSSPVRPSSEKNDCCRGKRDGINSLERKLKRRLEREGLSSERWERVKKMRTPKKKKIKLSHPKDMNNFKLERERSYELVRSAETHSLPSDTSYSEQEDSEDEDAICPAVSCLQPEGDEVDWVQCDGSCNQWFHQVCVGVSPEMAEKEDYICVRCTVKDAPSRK
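Coupled FDH/NAD⁺ fluorescence readout. KDM5BΔAP 200 nM final; compound titration, 10 min RT preincubation; substrate mix 12.5 µM H3K4me3, 25 µM 2-OG, 50 µM Fe(II), 100 µM ascorbate, 0.25 mM NAD⁺, 0.25 U/mL FDH; ΔRFU over 30 min.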
IP6K1 conf – Confirmatory qHTS assay for small molecule inhibitors of Inositol hexaphosphate kinase 1 (IP6K1) | recombinant IP6K1 kinase, ADP-Glo luminescence, 2 h | AID 1645852, 2021 | Potency, µM (doses to about 49 µM), for the others: top-dose activity change, negative = inhibition, hits mostly inhibitors | shares compounds with IP6K1 inh | actives 13% (n = 1,200); also: potency is read from the fitted curve at half-maximal effect; % is scaled to controls: 0 for no effect and ±100 for the full control effect; nearly all actives have a fitted effect of over 65% in size
Active calls of the source: *; i = inactive; u = inconclusive; x = no result given; [ ] = remark or other dose. A selection: hits, their analogues and other compounds. The true share with any hit is near 2.7%. Unless noted, calls follow the shape of the dose curve; as a rule, active = well fitted inhibition curve with a large enough effect; inconclusive = small, poorly fitted or top-dose-only effect; inactive = no such curve, though single readings can be large or run the other way.

SMILES | IP6K1 inh | KDM5B inhibitor | IP6K1 conf
COCCNc1ccc(-c2noc([C@@H]3CCCN3C3CCOCC3)n2)cn1 | 13.4 | u | x
c1ccc2c(c1)COC1(CCNC1)CN2CC1CCCC1 (stereo not given) | -15.3 | u | x
Cc1ccc(NC(=O)c2cc(S(=O)(=O)N3CCCc4ccccc43)ccc2F)cc1F | -29.3* | i | -9.3%
O=C(NCc1cccs1)C1CCCN(Cc2cccc(-c3ccsc3)c2)C1 (stereo not given) | -16.4 | x | x
CC(C)(c1ccc(O)cc1)c1ccc(Cl)cc1 | x | i | x
Cc1ccc2c(n1)N(C)[C@H](CO)CCN(Cc1ccccc1Cl)C2 | 3.9 | u | x
COc1cc(O)cc(/C=C/c2cccc(O)c2)c1 | -44.9* | x | u
O=C(c1ccc2c(c1)OCO2)N1CCC2(CC1)N=C(c1ccccc1)NO2 | -8.5 | u | x
COc1cc(OC)cc(-n2c(=O)c3ccccc3n(Cc3ccccc3C#N)c2=O)c1 | -27.8* | i | -14.1%
O=C(CSc1nc2ccccc2o1)NCC(=O)N1CCCC1 | x | i | x
Cc1cccc(NC(=O)CC(C)(C)CC(=O)O)c1C | x | i | x
Cc1cc(=O)n(CC(=O)Nc2ccc(Cl)cc2)c(N2CCc3ccccc3C2)n1 | 17.4 | u | x
C=C1CCC2C(C)(C)C(O)CCC2(C)C1CCC(C)CCO (stereo not given) | -30.3* | x | u
Cn1cnc2c(F)c(Nc3ccc(Br)cc3F)c(C(=O)NOCCO)cc21 | 12.2 | x | -12.2%
COC(=O)NCCNC(=O)c1ccc(-c2cccc(C(F)(F)F)c2)cc1 | 13.2 | x | x
COc1ccc2[nH]c(=O)c(CCC(=O)N3CCCC3)cc2c1 | 34.3 | u | x
CC(C)(C)c1ccc(-c2nnc3sc(-c4ccc5c(c4)OCO5)nn23)cc1 | x | i | x
CC1(C(=O)NCc2ccncc2)CCCc2cnc(Nc3ccccc3)nc21 (stereo not given) | 3.0 | i | x
CCOc1cc(Br)c(C2C(C(=O)OC)=C(C)NC3=C2C(=O)c2ccccc23)cc1OCC (stereo not given) | -32.4* | u | -12.5%
CN(C)c1ccc2nc3ccc(=[N+](C)C)cc-3sc2c1 | -29.6* | x | 14.6µM*
CSc1cccc(NC(=O)Cn2ccn3nc(-c4ccc(F)cc4)c(CO)c3c2=O)c1 | 8.4 | i | x
OC[C@H]1C[C@@H](NCc2cccc(Cl)c2)[C@H](O)[C@@H]1O | -13.0 | u | x
CCCNC(=O)CN1CCN(Cc2ncc(-c3ccccc3)o2)CC1 | x | i | x
COc1cc2c(cc1OC)C(C[C@H]1CN(C(=O)c3ccc(C#N)cc3)CC[C@H]1CC(=O)O)=NCC2 | 6.2 | i | x
CCN1C(C(=O)c2ccccc2)=C(OC(=O)COc2ccc(OC)cc2)c2ccccc2S1(=O)=O | -33.7* | u | -11.6%
SMILES | IP6K1 inh | KDM5B inhibitor | IP6K1 conf
CN1Cc2ccc(N3CCOCC3)nc2C(C)(C(=O)NCc2ccccc2)C1 (stereo not given) | 63.2 | u | x
COc1ccc(N2CCN(CC(O)COc3ccccc3C(C)(C)C)CC2)cc1 (stereo not given) | -26.9* | u | u
CC(CO)Nc1ncnc2c1CN(C1CCCNC1)C(=O)CN2C (stereo not given) | -5.3 | u | x
O=C1NCCCCCCN[C@H]2C[C@H](C(=O)N3CCN(c4ccccn4)CC3)C[C@@H]12 | 9.2 | u | x
O=C(NCCc1ccc(Cl)cc1)c1nc(-c2cc(Cl)cc(Cl)c2)c2ccccn12 | 19.4 | u | x
NC(=O)c1cccc(-c2cc(Nc3ccc(OC(F)(F)F)cc3)ncn2)c1 | -25.3* | x | u
O=C(CCC1CCCC1)NCc1ccc(CN2CCCC2)cc1 | x | i | x
CCc1noc(-c2cccn3c(CNC(=O)C(C)Oc4ccccc4)nnc23)n1 (stereo not given) | -3.2 | u | x
CC(NC(=O)CSCc1cccs1)C1CCCO1 (stereo not given) | x | i | x
COc1ccc(OC)c(CNC(=O)c2nn(C)c3c2CSc2ccccc2-3)c1 | 35.2 | u | x
Cc1ccc(-n2ncc(C(=O)NCc3cccs3)c2C2CCN(C(=O)OC(C)(C)C)CC2)c(C)c1 | -32.6* | u | -3.7%
COc1ccccc1NC(=O)c1c(NC(=O)c2ccccc2Cl)sc2c1CCC2 | -30.5* | i | 11.5%
CCSC1=N/C(=C\c2sccc2C)C(=O)S1 | x | i | x
COc1ccc(-c2ccc(C(=O)N3CCCCC3)c(Cl)c2)nn1 | -14.3 | x | x
COc1cc(/C=C/C(=O)OCCOc2ccc(Cl)cc2)ccc1O | x | i | x
